Assay [1] is described as follows: Confirmatory qHTS to identify inhibitors of SARS-CoV-2 cell entry (AID 1645844; calls by dose curve; further: potency means the concentration at half of the fitted maximal effect; nearly all actives have a fitted effect of over 45% in size). As to conditions: SARS-CoV-2 pseudotyped particle cell entry, luciferase; series mostly up to 57.2 µM. In a few lines: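 Luminescence entry read-out after 48 h: spike-pseudotyped MLV particles (Wuhan-Hu-1, 19-aa C-terminal truncation) added to compound-pretreated (1 h) HEK293-ACE2 cells; Data were normalised to bald PP and spike PP wells.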

Assay [2] is described as follows: VSVG counterscreen qHTS to identify inhibitors of SARS-CoV-2 cell entry (AID 1645847; calls by dose curve; further: potency means the concentration at half of the fitted maximal effect; nearly all actives have a fitted effect of over 65% in size). The conditions noted are these: VSV-G pseudotyped particle entry, luciferase; series mostly up to 57.2 µM. In a few lines:
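HEK293-ACE2 cells (Expi293F, human ACE2) pretreated 1 h with compound, then infected with MLV-based VSV-G pseudotyped particles for 48 h at 37 C; luciferase luminescence normalized to VSV-G PP and bald PP wells.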
A general note: Counterscreens check selectivity or assay interference.

Assay [3] addresses Dual specificity protein kinase CLK4 (Homo sapiens) (UniProt Q9HAZ1). The experiment in a line: qHTS Assay for Inhibitors of CDC-like Kinase 4 (Kinase-Glo Assay) (AID 1770). Further: on the % scale 0 is the no-effect control and ±100 the full control effect; nearly all actives have a fitted effect of over 65% in size. The conditions noted are these: recombinant Clk4, Kinase-Glo ATP depletion luminescence; series mostly up to 66.7 µM. In a few lines:
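25 nM Clk4 with 100 uM RS repeat peptide and 1 uM ATP (final) in Tris pH7.5, 10 mM MgCl2, 4.5 h at room temperature. Remaining ATP measured by Kinase-Glo luciferase luminescence.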
A general note: Quantitative high-throughput screening tests each substance at several concentrations.

For assay [4] the target is unchanged. The experiment in a line: qHTS Assay for Inhibitors of CDC-like Kinase 4 (ADP-FP Assay) (AID 1795). Further: on the % scale 0 is the no-effect control and ±100 the full control effect; nearly all actives have a fitted effect of over 60% in size. As to conditions: Transcreener ADP fluorescence polarization; series mostly up to 50 µM. In a few lines: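 Recombinant Clk4 (6.25 nM) phosphorylated 100 uM RS repeat peptide with 1 uM ATP in 25 mM Tris pH 7.5, 10 mM MgCl2, 0.5 mM EGTA, 2.5 mM DTT, 0.01% Triton X-100 for 1 h. ADP was detected by Transcreener ADP2 competitive fluorescence polarization after 30 min at room temperature.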

Assay [5] deals with Nuclear receptor subfamily 1 group I member 3 (Homo sapiens) (UniProt Q14994). Put plainly: Primary qHTS for antagonist of constitutive androstane receptor (CAR) against the NCATS DSHEA and TCM libraries (AID 1794836). As to conditions: CAR reporter cell assay, antagonist mode, luciferase; series mostly up to 40 µM. In a few lines: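 Antagonist mode: CAR reporter luminescence (ONE-Glo) in HepG2-CYP2B6-hCAR cells stimulated with 48 uM CITCO (final) over 24 h at 37 C, compounds titrated; viability read first by CellTiter-Fluor fluorescence.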

Assay [6] has the same target. Put plainly: Primary qHTS for agonist of constitutive androstane receptor (CAR) against the NCATS DSHEA and TCM libraries (AID 1794839).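 Further: HepG2 cells expressing human CAR with a CYP2B6 reporter plus PK11195 antagonist; 0% is about no effect.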 The conditions noted are these: CAR agonist reporter cells, qHTS luminescence; Potency: CAR antagonist co-added at 0.75 µM unless noted; series mostly up to 40 µM. In a few lines: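 HepG2-CYP2B6-hCAR cells, 2,500/well, attached 5 h, then dosed with 0.75 µM PK11195 (final) for 24 h at 37 °C. Luciferase luminescence read (ONE-Glo); CellTiter-Fluor viability (Ex/Em 405/540 nm) in same wells; CITCO positive control.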

In assay [7] the target is Cytochrome P450 3A4 (Homo sapiens) (UniProt P08684). The experiment in a line: qHTS for inhibitors of CYP3A4 against the NCATS DSHEA and TCM libraries (AID 1919971).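 Further: on the % scale 0 is the no-effect control and ±100 the full control effect; inhibition lowers luminescence from luciferin made by CYP3A4.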 As to conditions: recombinant CYP3A4 enzyme activity, luminescence qHTS; series mostly up to 34.1 µM. In a few lines: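 Substances were tested against enzyme with a pro-luciferin substrate; minus-enzyme wells served as background. After NADPH-initiated oxidation (30-45 min, RT), light was generated with P450-Glo reagent.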

For assay [8], the target named is Thyrotropin-releasing hormone receptor (Homo sapiens) (UniProt P34981). The experiment in a line: qHTS for Small Molecule Agonists and Allosteric Enhancers of Human TRH Receptor: Validation Screen for Agonists (AID 493127;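 active means calcium activation more than 3 SD above the typical response in the agonist read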;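 further: intracellular calcium rise by fluo-8 fluorescence before TRH EC20 addition; 0% is about no effect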). As to conditions: TRH receptor agonist cell assay; at 2 µM; active compounds read high. In a few lines: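 Read-out: intracellular calcium release measured kinetically by FDSS (fluo-8, ex 480/em 530 nm), 1 reading/s after a 10-cycle baseline. TRHR cells, 2000/well, cultured 18 h at 33.5C, dye-loaded at room temp. Compound-evoked positive calcium signal flags agonists.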

Assay [9] addresses Rap guanine nucleotide exchange factor 3 (Homo sapiens) (UniProt O95398). Put plainly: Counterscreen qHTS for antagonist of cAMP-regulated guanine nucleotide exchange factor 3 (EPAC1) (AID 1645888).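 Further: fluorescence loss as bound BODIPY-GDP is released from Rap1B; % of control where 0% means no effect.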 The conditions noted are these: Rap1B-BODIPY-GDP nucleotide exchange, fluorescence; series mostly up to 154 µM. In a few lines:
(§1)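 Rap1B-BODIPY-GDP 250 nM + GDP 50 uM; cpds 7-pt, final 9.74 nM–152 uM (activator mode) or from 7.32 nM upwards (inhibitor mode); RT; FI 480/540 nm at 5 and 30 min, then ± cAMP, reread.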

Assay [10] has the same target. Put plainly: Counterscreen qHTS for agonist of cAMP-regulated guanine nucleotide exchange factor 3 (EPAC1) (AID 1645889). Further: nearly all actives have a fitted effect of over 40% in size. Further: potency means the concentration at half of the fitted maximal effect. On activation: % of control where 0% means no effect. The conditions noted are these: EPAC1 Rap1B-BODIPY-GDP exchange, fluorescence; series mostly up to 154 µM. In a few lines: as §1
Assay [11] addresses Cytochrome P450 2D6 (Homo sapiens) (UniProt P10635). The experiment in a line: qHTS for inhibitors of CYP2D6 against the NCATS DSHEA and TCM libraries (AID 1919972). Further: potency means the concentration at half of the fitted maximal effect. On activity change, negative = inhibition: on the % scale 0 is the no-effect control and ±100 the full control effect. As to conditions: CYP2D6 enzymatic inhibition, luminescence qHTS; series mostly up to 34.1 µM. In a few lines: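 qHTS, concentration–response format with most substances from 19.5 nM. CYP2D6 + pro-luciferin substrate, 15 min with compound, then 1x NADPH regen, 30–45 min RT dark. Glo detection 30 min, luminescence. Quinidine control.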

Assay [12] deals with Cytochrome P450 1A2 (Homo sapiens) (UniProt P05177). The experiment in a line: qHTS for inhibitors of CYPIA2 against the NCATS DSHEA and TCM libraries (AID 1919976). Further: potency means the concentration at half of the fitted maximal effect. As to conditions: recombinant CYP1A2 enzyme activity, luminescence; series mostly up to 37 µM. In a few lines:
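Luminescence read-out: pro-luciferin converted to D-luciferin by CYP1A2, detected with P450-Glo reagent after 30 min RT. Enzyme plus substrate got compounds for 15 min RT; NADPH regeneration solution (final 1x) started a 30-45 min reaction, light-protected.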

Assay [13] is described as follows: S16 Schwann cell viability assay (CellTiter-Glo assay) (AID 624031).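 Further: plate controls were DMSO-treated cells for no effect and cell-free wells for full effect; nearly all actives have a fitted effect of over 70% in size.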 As to conditions: S16 rat Schwann cells viability, 24 h; series mostly up to 57.5 µM. In a few lines:
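Native S16 rat Schwann cells, 500-750 cells/well in DMEM with 10% FBS, dosed with compound after overnight culture and incubated 24h at 37 degree Celsius/5% CO2. Viability by CellTiter-Glo luminescence; % activity normalized to no-cell wells and DMSO-treated cells.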
Background: Cellular ATP, detected with luciferase, serves as a proxy for viable cell number.

The nature of assay [14]: Cell Viability - Renal Proximal Tubule (AID 545).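 Further: 0% = DMSO only and -100% = 100 µM tamoxifen; nearly all actives have a fitted effect of over 40% in size.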 As to conditions: renal proximal tubule cells viability, at 91.7 µM (top of the series). In a few lines: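 Rat renal proximal tubule primary cells, 1000/well, exposed to compounds for 40 hr at 37 °C in complete medium; cellular ATP read by CellTiter-Glo luminescence. AC50 from concentration-response fitted with standard Hill equation.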

For assay [15], the system named is 7G8. Put plainly: qHTS profiling for inhibitors of Plasmodium falciparum proliferation (AID 504749).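 Further: 0% = DMSO vehicle and full inhibition = artemisinin control; nearly all actives have a fitted effect of over 60% in size.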 The conditions noted are these: P. falciparum in erythrocytes, SYBR Green DNA, 72 h; series mostly up to 12.8 µM. In a few lines: (§2)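 In a 72 h erythrocytic culture (37 C, humidified, 5% CO2) at 2.5% hematocrit and 0.3% starting parasitemia, compounds were tested; SYBR Green I in detergent lysis buffer stained parasite DNA overnight.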

Assay [16] relates to CP291. The assay is described as above. The conditions noted are these: P. falciparum in erythrocytes, SYBR Green DNA, 72 h; series mostly up to 28.7 µM. In a few lines: as §2
Assay [17] is described as follows: Cellular Toxicity (caspase-3) Renal Proximal Tubule (AID 667).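 Further: cells exposed to compound for 16 hours at 37 °C before detection; 0% = DMSO basal and 100% = 10 µM staurosporine.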 As to conditions: renal proximal tubule cells, at 91.7 µM (top of the series). In a few lines:
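Freshly isolated primary rat kidney proximal tubule cells, 1000/well, treated 16 hr at 37 °C, then Caspase-Glo 3/7 luminescence after 1 hr. Normalized to DMSO and 10 uM staurosporine; AC50 from Hill fit.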

Assay [18] deals with Androgen receptor (Homo sapiens) (UniProt P10275). Put plainly: qHTS assay for small molecule agonists of androgen receptor signaling (AID 588515; active means well fitted curve in the direction sought with a large enough effect in the signal ratio, with a control signal flat; the % refers to the signal ratio; further: on the % scale 0 is the no-effect control and ±100 the full control effect). As to conditions: AR-UAS-bla HEK293, beta-lactamase ratio, agonist 16 h; active compounds read high. In a few lines:
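Stimulation of an AR-responsive β-lactamase reporter in GripTite HEK293 cells was measured after 16 h compound exposure at 37 °C, via CCF4 fluorescence after 2 h RT. EC50 from Hill fits, normalized to R1881 at 30 nM.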

Assay [19] has the same target. The experiment in a line: qHTS assay for small molecule antagonists of androgen receptor signaling (AID 588516; active means well fitted curve in the direction sought with a large enough effect in the signal ratio, with a control signal flat, not every such curve was filed as active; the % refers to the signal ratio; further: potency means the concentration at half of the fitted maximal effect; on activity change, negative = inhibition: on the % scale 0 is the no-effect control and ±100 the full control effect). The conditions noted are these: AR-UAS-bla HEK293, beta-lactamase ratio, antagonist mode, 16 h; series mostly up to 76.8 µM. In a few lines:
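AR-UAS-bla GripTite HEK 293 cells (2000/well) treated with compound titrations plus 10 nM R1881 for 16 h at 37C. Beta-lactamase read by CCF4 FRET (460/530 nm); IC50 from Hill fits, normalized to R1881 and DMSO control wells.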

The subject of assay [20] is CP192. Put plainly: qHTS profiling for inhibitors of Plasmodium falciparum proliferation (AID 504749).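 Further: 0% = DMSO vehicle and full inhibition = artemisinin control; nearly all actives have a fitted effect of over 60% in size.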 The conditions noted are these: P. falciparum in erythrocytes, SYBR Green DNA, 72 h; series mostly up to 28.7 µM. In a few lines: as §2

Values joined by “and” are separate entries in the source; they are usually repeats but may differ in a detail not shown here. Identical values can stand only once. Values without a mark were called inactive. Records with an inconclusive call do not appear. Active and inactive are the calls of the source. Unless noted, the call rests on the fitted dose curve; in most records, active means well fitted curve in the direction sought with a large enough effect; inconclusive means small, poorly fitted or top-dose-only effect, or another doubt; inactive means no such curve, though single readings can be large; an effect the other way counts as inactive or inconclusive.

Chain of Androgen receptor (Homo sapiens) (P10275 whole entry, looked up): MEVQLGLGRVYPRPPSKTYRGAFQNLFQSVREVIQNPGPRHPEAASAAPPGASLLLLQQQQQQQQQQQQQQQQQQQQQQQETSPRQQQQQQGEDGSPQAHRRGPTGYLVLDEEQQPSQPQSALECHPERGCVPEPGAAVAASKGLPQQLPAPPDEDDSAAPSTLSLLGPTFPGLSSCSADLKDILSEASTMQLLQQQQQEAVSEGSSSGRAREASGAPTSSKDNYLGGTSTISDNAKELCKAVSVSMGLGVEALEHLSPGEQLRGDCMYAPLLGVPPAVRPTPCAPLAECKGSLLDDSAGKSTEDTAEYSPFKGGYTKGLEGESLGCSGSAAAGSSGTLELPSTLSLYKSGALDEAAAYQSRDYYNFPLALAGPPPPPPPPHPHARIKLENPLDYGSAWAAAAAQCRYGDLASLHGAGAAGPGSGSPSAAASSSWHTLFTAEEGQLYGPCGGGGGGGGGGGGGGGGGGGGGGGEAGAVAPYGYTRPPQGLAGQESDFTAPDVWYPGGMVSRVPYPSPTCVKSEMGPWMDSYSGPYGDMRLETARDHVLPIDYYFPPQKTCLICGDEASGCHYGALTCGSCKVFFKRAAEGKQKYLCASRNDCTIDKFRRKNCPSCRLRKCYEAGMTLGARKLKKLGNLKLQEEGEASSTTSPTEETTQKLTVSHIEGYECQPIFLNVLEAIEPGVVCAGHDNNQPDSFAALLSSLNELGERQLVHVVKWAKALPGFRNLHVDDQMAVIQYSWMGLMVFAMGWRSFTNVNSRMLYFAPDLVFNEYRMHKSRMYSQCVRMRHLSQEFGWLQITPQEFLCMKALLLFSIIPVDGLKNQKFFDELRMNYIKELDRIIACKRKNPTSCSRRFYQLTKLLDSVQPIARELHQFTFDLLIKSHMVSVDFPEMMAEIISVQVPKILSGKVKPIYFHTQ
Chain of Nuclear receptor subfamily 1 group I member 3 (Homo sapiens) (Q14994 whole entry, looked up): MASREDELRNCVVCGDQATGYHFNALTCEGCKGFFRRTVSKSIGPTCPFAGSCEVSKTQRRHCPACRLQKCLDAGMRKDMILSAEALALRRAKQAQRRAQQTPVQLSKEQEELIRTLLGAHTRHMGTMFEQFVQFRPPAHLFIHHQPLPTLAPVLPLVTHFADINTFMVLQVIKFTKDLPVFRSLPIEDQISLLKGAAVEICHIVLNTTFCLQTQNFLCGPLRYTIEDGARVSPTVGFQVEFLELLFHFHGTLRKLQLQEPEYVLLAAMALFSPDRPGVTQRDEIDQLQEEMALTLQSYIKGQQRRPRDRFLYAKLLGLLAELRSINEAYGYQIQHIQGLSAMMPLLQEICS
Chain of Dual specificity protein kinase CLK4 (Homo sapiens) (Q9HAZ1 whole entry, looked up): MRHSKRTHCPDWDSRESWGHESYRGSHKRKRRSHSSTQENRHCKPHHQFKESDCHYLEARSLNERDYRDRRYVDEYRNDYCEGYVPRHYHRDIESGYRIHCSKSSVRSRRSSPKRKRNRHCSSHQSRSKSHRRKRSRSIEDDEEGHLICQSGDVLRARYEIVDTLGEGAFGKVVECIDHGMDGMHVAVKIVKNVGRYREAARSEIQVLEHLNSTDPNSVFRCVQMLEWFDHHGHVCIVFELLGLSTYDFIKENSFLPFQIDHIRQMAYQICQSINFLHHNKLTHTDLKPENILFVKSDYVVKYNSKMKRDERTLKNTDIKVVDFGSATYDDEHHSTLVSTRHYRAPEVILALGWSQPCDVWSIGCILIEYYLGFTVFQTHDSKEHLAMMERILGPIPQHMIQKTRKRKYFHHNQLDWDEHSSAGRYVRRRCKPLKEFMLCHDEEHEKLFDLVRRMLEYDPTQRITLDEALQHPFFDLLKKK
Chain of Cytochrome P450 3A4 (Homo sapiens) (P08684 whole entry, looked up): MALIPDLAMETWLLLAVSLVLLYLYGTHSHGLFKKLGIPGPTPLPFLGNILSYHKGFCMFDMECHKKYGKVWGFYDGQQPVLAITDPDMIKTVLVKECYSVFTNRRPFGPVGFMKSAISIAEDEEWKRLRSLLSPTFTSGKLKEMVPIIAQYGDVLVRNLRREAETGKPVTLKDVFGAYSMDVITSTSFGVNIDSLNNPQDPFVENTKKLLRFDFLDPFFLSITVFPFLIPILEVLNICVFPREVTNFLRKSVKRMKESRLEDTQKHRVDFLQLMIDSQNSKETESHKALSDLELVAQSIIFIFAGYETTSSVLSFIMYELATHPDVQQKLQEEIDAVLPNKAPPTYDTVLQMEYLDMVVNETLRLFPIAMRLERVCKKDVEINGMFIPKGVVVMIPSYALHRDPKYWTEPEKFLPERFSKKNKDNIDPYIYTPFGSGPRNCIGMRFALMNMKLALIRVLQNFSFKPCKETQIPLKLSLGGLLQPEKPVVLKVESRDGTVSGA
Chain of Cytochrome P450 1A2 (Homo sapiens) (P05177 whole entry, looked up): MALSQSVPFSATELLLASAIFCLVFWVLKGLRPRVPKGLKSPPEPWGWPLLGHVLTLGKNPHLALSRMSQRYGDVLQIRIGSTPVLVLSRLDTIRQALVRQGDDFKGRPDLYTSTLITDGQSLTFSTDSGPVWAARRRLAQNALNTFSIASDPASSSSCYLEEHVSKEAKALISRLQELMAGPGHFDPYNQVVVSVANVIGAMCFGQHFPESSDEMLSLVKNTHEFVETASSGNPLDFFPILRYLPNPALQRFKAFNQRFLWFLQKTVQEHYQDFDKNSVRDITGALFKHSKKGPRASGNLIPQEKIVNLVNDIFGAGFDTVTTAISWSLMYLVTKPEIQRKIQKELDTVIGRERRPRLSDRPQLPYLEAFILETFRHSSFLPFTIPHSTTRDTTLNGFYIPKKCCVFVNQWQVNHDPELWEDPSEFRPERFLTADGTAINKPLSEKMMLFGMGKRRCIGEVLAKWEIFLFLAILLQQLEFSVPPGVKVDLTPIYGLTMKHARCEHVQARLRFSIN
Chain of Cytochrome P450 2D6 (Homo sapiens) (P10635 whole entry, looked up): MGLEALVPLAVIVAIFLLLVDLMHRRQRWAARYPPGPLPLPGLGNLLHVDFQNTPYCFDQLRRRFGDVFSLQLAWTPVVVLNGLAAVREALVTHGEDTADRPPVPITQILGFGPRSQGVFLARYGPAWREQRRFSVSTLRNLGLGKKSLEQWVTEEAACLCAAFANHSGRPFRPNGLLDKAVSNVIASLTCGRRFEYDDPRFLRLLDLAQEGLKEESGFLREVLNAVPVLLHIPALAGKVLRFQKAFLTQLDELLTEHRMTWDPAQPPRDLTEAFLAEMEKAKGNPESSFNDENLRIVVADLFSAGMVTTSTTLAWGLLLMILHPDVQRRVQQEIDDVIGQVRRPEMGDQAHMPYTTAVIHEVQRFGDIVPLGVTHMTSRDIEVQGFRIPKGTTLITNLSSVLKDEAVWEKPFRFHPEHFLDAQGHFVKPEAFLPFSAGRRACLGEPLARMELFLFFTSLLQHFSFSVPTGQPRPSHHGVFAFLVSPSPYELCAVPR
Chain of Thyrotropin-releasing hormone receptor (Homo sapiens) (P34981 whole entry, looked up): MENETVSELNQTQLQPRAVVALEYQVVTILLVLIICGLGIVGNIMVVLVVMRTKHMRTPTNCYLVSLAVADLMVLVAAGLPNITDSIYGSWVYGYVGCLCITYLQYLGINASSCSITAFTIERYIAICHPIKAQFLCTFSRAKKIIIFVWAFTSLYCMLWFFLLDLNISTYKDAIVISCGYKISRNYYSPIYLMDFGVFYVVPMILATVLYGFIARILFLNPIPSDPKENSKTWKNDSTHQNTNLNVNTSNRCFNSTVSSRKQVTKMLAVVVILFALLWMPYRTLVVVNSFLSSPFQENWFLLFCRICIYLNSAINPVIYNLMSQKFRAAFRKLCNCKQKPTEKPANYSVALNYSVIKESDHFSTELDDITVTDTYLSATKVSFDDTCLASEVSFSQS
Chain of Rap guanine nucleotide exchange factor 3 (Homo sapiens) (O95398 whole entry, looked up): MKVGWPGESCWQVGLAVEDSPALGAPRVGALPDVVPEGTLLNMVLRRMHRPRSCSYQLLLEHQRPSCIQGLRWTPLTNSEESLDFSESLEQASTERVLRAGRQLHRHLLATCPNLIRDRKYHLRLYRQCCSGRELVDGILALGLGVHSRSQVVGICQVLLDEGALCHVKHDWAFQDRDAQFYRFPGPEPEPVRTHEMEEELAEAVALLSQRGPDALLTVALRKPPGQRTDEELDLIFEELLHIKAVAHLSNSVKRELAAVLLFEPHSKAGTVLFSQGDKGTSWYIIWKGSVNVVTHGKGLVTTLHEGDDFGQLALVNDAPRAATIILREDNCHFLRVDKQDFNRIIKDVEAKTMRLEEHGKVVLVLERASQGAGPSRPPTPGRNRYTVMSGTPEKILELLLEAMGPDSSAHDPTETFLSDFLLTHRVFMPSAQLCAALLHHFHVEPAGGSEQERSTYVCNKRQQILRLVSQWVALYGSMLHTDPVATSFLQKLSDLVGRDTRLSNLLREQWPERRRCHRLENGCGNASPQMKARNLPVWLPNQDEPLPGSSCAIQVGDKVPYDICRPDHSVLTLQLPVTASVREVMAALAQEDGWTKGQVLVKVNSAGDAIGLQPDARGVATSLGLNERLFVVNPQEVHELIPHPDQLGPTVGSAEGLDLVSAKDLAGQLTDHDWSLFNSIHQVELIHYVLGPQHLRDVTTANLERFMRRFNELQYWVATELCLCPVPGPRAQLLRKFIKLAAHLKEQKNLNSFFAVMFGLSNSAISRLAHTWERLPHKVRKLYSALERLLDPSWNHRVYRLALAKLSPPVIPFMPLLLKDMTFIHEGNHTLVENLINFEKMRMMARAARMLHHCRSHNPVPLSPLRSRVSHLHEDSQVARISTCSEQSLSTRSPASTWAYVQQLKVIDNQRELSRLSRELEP

Regarding `CC[C@H](NC(=O)[C@H](CS(=O)(=O)CC1CC1)N[C@@H](c1ccc(F)cc1)C(F)(F)F)C(=O)C(=O)NC1CC1`, the Potency in [1] was 1.08 µM (active); in assay [2], 10.8 µM (active).

Take `OC1CCC(Oc2cccc3cnc(Nc4ccc5nc[nH]c5c4)nc23)CC1` (stereo not drawn): the figures for the Potency in [1] and in [2] were 0.482 µM (active) and 0.341 µM (active), respectively.

`Clc1ccccc1-c1cncnc1NCCc1cnc[nH]1`: the result in [3] and in assay [4] was inactive.

Take `COc1ccc2c(c1O)-c1c(OC)c(OC)cc3c1[C@H](C2)N(C)CC3`: the Potency result in assay [5], in assay [6] and in assay [7] was “inactive” throughout.

As to `CCCN1CCc2cccc3c2C1Cc1ccc(O)c(O)c1-3` (stereo not drawn), in [8], the activation is 1.44%.

Turning to `O=C(OC1CCN(CCCl)CC1)C(c1ccccc1)c1ccccc1`, the activity change, negative = inhibition in [9] was -43.6% [at 30.8 µM]. In addition, the activation in [10] is -1.7% [at 30.8 µM].

Turning to `COc1cc2c(cc1O)CC1c3c(cc(O)c(OC)c3-2)CCN1C` (stereo not drawn), the Potency entry in [5] is “inactive”. In addition, the Potency was 11.2 µM (active) in assay [11] and 3.98 µM (active) in [12].

Turning to `C[C@]12CC[C@H](O)CC1=CCC1C2CC[C@]2(C)C(=O)CC[C@@H]12` (stereo partly drawn), the activation in assay [8] was 0.438%. The Potency result in [13] is “inactive”.

For `CC1=NCCc2c1[nH]c1cc(O)ccc21`, the activity change, negative = inhibition in [9] was 251% [at 30.8 µM]. Besides, the Potency in assay [10] was 12.6 µM (active).

With `CN1CCN(c2ncc3ncc(=O)n(C)c3n2)CC1`, the outcome in assay [3] and in assay [4] was inactive.

Take `C=CCc1ccc2c(c1)OCO2`: the activity change, negative = cytotoxicity in [14] (primary cells of rat origin unless noted) is 1.52% [at 91.7 µM]. Moreover, the Potency entry in assay [6], in assay [7] and in assay [11] was “inactive” throughout. Also, the Potency in assay [12] is 15.8 µM (active).

Consider `C[N+]1([O-])[C@@H]2CC(OC(=O)[C@@H](CO)c3ccccc3)C[C@@H]1[C@H]1O[C@H]12` (stereo partly drawn), for which the Potency result in [15] and in assay [16] was “inactive” each time.

Regarding `CCNC[C@H](O)c1cccc(O)c1`, in [16], the Potency entry is “inactive”.

`O=C(O)COc1ccc(Cl)cc1Cl`: the values for the activity change, negative = cytotoxicity in [14] and in assay [14] (primary cells of rat origin) were -12.8% and -15.7%, respectively. Besides, the caspase-3 activation in [17] was 4.86%; in assay [17] (primary cells freshly taken from rat, solvent-only wells 0%, staurosporine 100%) it was 3.32%.

As to `O=S1OCC2C(CO1)C1(Cl)C(Cl)=C(Cl)C2(Cl)C1(Cl)Cl` (stereo not drawn), the activation in [18] is -11.1%. In addition, the Potency entry in [19] is “inactive”.

Consider `CCc1cccc(CC)c1N(COC)C(=O)CCl`, for which, in assay [18], the activation was -10.2% and -10.1%. Besides, the Potency in assay [19] is 44.7 µM (active).

For the molecule `C[C@@]12CC[C@H]3[C@@H](CC[C@@H]4C[C@H]5S[C@H]5C[C@]43C)[C@H]1CC[C@H]2O`, the Potency entry in assay [13], in assay [20] and in assay [16] was “inactive” each time.

Take `C[C@H](N)[C@@H](O)c1ccccc1`: the Potency result in assay [13], in [15] and in assay [20] was “inactive” throughout.

The values are drawn from PubChem BioAssay (NCATS).
